PubChem BioAssay AID493170 (National Center for Advancing Translational Sciences (NCATS), 2011)
Results filed as inconclusive are left out. Unmarked numbers belong to inactive results. Activity calls are given as the source filed them. The call rests on the fitted dose curve; in most records, active means well fitted inhibition curve with a large enough effect; inconclusive means small, poorly fitted or top-dose-only effect, or effect the other way; inactive means flat fitted curve, though single readings scatter.

Target: Ubiquitin carboxyl-terminal hydrolase 2 (Homo sapiens) (UniProt O75604)
Assay: Ub-rhodamine 110 based assay for inhibitors Ubiquitin-specific Protease USP2a; further: nearly all actives have a fitted effect of over 50% in size
Settings: USP2a Ub-rhodamine110 cleavage, fluorescence; series mostly up to 38.3 µM; activity change, negative = inhibition: at the top concentration
Summary of the method: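 Kinetic fluorescence (485/531 nm) read each minute over 7 min after adding Ub-Rhod110 (150 nM final) to USP2a (5 nM final). The enzyme had 30 min RT exposure to compounds beforehand in Tris pH 8.0 buffer with CaCl2, CHAPS and beta-ME.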
On the % scale 0 is the no-effect control and ±100 the full control effect; potency means the concentration at half of the fitted maximal effect.

Chain of Ubiquitin carboxyl-terminal hydrolase 2 (Homo sapiens) (O75604 whole entry, looked up): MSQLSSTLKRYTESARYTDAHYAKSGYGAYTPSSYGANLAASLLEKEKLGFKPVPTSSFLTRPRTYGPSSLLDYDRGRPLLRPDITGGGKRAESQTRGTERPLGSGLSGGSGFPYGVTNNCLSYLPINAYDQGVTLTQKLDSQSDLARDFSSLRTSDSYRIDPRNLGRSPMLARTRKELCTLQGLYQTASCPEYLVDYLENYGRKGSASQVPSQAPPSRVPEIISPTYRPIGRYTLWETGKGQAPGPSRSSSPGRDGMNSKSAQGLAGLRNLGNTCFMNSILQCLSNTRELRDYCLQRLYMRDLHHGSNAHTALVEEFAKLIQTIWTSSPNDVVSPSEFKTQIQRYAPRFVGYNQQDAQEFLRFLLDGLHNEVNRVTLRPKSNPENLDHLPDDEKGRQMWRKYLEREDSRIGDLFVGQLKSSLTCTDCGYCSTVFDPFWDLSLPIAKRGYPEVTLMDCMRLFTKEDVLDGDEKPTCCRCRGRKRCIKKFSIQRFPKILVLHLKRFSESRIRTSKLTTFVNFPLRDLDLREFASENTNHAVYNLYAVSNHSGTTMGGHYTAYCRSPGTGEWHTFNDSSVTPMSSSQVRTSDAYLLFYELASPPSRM

SMILES	activity change, negative = inhibition [%]	Potency
O=C(Nc1ccc2c(c1)OCO2)NC1(C(F)(F)F)Oc2ccccc2O1	-7.72	–
CCOC(=O)Nc1nnc(CCc2ccccc2)s1	1.11	–
CN(C)C=Nc1ncc2c3ccccc3n(CCN(C)C)c2c1C#N	-0.528	–
C/C(=N/NC(=O)c1cc2ccccc2cc1O)C1C(=O)c2ccccc2C1=O	–	1.78 µM (active)
O=C(CSc1nccc(=O)[nH]1)N1N=C2/C(=C/c3ccco3)CCCC2C1c1ccco1 (centres undefined)	–	10 µM (active)
O=C(CSc1ncn[nH]1)Nc1ccc(Br)cc1F	2.25	–
Cc1ccc(C2=N/C(=C\c3c(C)nn(-c4ccccc4)c3N3CCCC3)C(=O)O2)cc1	20.2	–
O=C(/C=C\c1ccco1)c1ccc(NC(=O)c2ccco2)cc1	–	10 µM (active)
O=C1CS/C(=C/C(=O)c2ccccc2)N1	-10.4	–
COC(=O)[C@@]12CCCCN1[C@H](c1ccc(-c3ccc(Cl)c(Cl)c3)cc1)[C@H]1C(=O)N(C)C(=O)[C@H]12	1.84	–
O=C(COC(=O)c1ccc(NS(=O)(=O)c2cccs2)cc1)Nc1nc2c(F)c(F)c(F)cc2s1	–	3.55 µM (active)
COC(=O)c1[nH]c2ccccc2c1NC(=O)CN1CCCc2ccccc21	-15.7	–
CC1=NN(c2ccc(C(=O)O)cc2)C(=O)/C1=C\c1ccc(OC(=O)c2cccs2)cc1	-21.7	–
COc1cccc(NC(=O)Cc2ccccc2)c1	1.85	–
CCOc1ccccc1C(=O)NC1CC2CCCC(C1)N2C1CC1 (centres undefined)	4.05	–
Cc1cc(C)n2cc(CSc3nnnn3-c3ccccc3C)nc2n1	-16.8	–
CC1(C)CC(=O)C2=C(C1)N(Cc1ccco1)C(=O)NC2(C(F)(F)F)C(F)(F)F	2.14	–
COc1ccc(O)c(-c2cc(-c3ccc(F)cc3)n[nH]2)c1	-16.2	–
O=C(CN1CCC(O)CC1)N1c2ccccc2C=Cc2ccccc21	-2.98	–
Cc1ccc(C(C(=O)NC2CCCC2)N2CCc3ccccc32)cc1 (centres undefined)	6.95	–

SMILES	activity change, negative = inhibition [%]	Potency
COc1cc(/C=C/c2cc[n+](C)cc2)ccc1OCC(=O)Nc1ccc(Cl)c(Cl)c1	-14.5	–
CCOC(=O)C1CCN(C(=O)COC(=O)c2c(C)c(CC)nc3ccccc23)CC1	-0.892	–
O=C(CCN1C(=O)/C(=C\c2ccco2)SC1=S)Nc1ccc(C(=O)O)c(O)c1	–	7.94 µM (active)
CNC(=O)NC(=O)CSc1ccc(NC(C)=O)cc1	-6.69	–
CC(C)(C)[C@H]1COC(=O)[C@@H](Cc2ccc(F)cc2)C/C=C\C[C@@H](CC(=O)N[C@H](CO)Cc2ccccc2)C(=O)N1	-1.31	–
CCCOC(=O)CCCCC1SCC(NC(=O)OC)C1NC(=O)OC (centres undefined)	6.99	–
O=C(CSc1nnc(SCc2ccccc2)s1)N/N=C/c1c[nH]c2ccccc12	–	10 µM (active)
O=C(COC(=O)c1cc(-c2ccc(Cl)s2)nc2ccccc12)NCc1ccco1	–	11.2 µM (active)
O=C(Nc1nc(-c2ccco2)c(-c2ccco2)s1)C1CC(=O)N(c2ccc3c(c2)OCCO3)C1 (centres undefined)	–	2.51 µM (active)
C=CC[C@H](CC(=O)N[C@H](CO)Cc1ccccc1)C(=O)N[C@@H](COC(=O)[C@@H](CC=C)CC(=O)OC(C)(C)C)Cc1c[nH]c2ccccc12	-19.9	–
COc1cccc(N2C(=O)C3CCCN3C2c2ccc(N(C)C)cc2)c1 (centres undefined)	-6.94	–
Fc1ccc(-c2nnn(Cc3nc4ccccc4s3)n2)cc1	-19.1	–
Cc1cc(C)n(C(=O)c2cccc(S(=O)(=O)N3CCCC3)c2)n1	2.63	–
CCCCCCCCCCOC(=O)Cn1c(COc2ccccc2C)[n+](C)c2ccccc21	-27.5	–
CSc1cccc(NC(=O)c2ccccc2N(C)S(C)(=O)=O)c1	1.08	–
Cc1ccc(S(=O)(=O)N2[C@@H](c3ccc(C(C)(C)C)cc3)C(C(=O)O)=CC[C@H]2c2ccc(Cl)c(Cl)c2)cc1	–	10 µM (active)
O=C(c1ccccc1)N1CCN(C(=O)N2CCCCC2)CC1	0.808	–
COc1ccccc1C(=O)n1nc(-c2cccnc2)nc1NCc1ccccc1	-20.8	–
Cc1ccc(NC(=O)c2onc(C)c2Cl)cc1	-5.26	–
